In the supplement of paper PMC8728848:
The entries come from a sample that favours the strongest signals as a whole.

What was measured:
Assay in all cases: glycan array binding signal (z-score within array); higher = stronger binding
Conditions in all cases: glycan notation: IUPAC condensed, linker removed
[1] = target: Fuc(a1-2)Gal(b1-3)GlcNAc(b1-2)Man(a1-3)[Fuc(a1-2)Gal(b1-3)GlcNAc(b1-2)Man(a1-6)]Man(b1-4)GlcNAc(b1-4)[Fuc(a1-6)]GlcNAc
In short: (§1)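 The binding signal is a Z-score computed within each array and averaged over linkers. Arrays of the same protein sequence at different concentrations or buffers were also averaged together. Data originate from 3228 arrays in the Consortium for Functional Glycomics database, kept only where the protein sequence was available.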

[2] = target: Fuc(a1-2)Gal(b1-4)GlcNAc(b1-2)Man(a1-3)[Fuc(a1-2)Gal(b1-4)GlcNAc(b1-2)Man(a1-6)]Man(b1-4)GlcNAc(b1-4)[Fuc(a1-6)]GlcNAc
In short: as §1

[3] = target: Fuc(a1-2)[Gal(a1-3)]Gal(b1-3)GlcNAc(b1-3)GalNAc
In short: as §1

[4] = target: Fuc(a1-2)[Gal(a1-3)]Gal(b1-3)GlcNAc(b1-6)GalNAc
In short: as §1

[5] = target: Fuc(a1-2)[Gal(a1-3)]Gal(b1-4)GlcNAc(b1-2)Man(a1-3)[Fuc(a1-2)[Gal(a1-3)]Gal(b1-4)GlcNAc(b1-2)Man(a1-6)]Man(b1-4)GlcNAc(b1-4)[Fuc(a1-6)]GlcNAc
In short: as §1

[6] = target: Fuc(a1-2)[GalNAc(a1-3)]Gal(b1-3)GlcNAc(b1-3)GalNAc
In short: as §1

[7] = target: Fuc(a1-2)[GalNAc(a1-3)]Gal(b1-4)GlcNAc(b1-3)[Fuc(a1-2)[GalNAc(a1-3)]Gal(b1-4)GlcNAc(b1-6)]GalNAc
In short: as §1

[8] = target: Fuc(a1-3)[Gal(b1-4)]Glc6S
In short: as §1

[9] = target: Fuc(a1-3)[Gal(b1-4)]GlcNAc(b1-3)GalNAc
In short: as §1

[10] = target: Fuc(a1-3)[Gal3S(b1-4)]GlcNAc6S
In short: as §1

[11] = target: Fuc(a1-3)[GalNAc(b1-4)]GlcNAc
In short: as §1

[12] = target: Gal(a1-3)Gal(b1-3)GlcNAc(b1-2)Man
In short: as §1

[13] = target: Gal(a1-3)Gal(b1-3)[Fuc(a1-4)]GlcNAc(b1-2)Man(a1-3)[Gal(a1-3)Gal(b1-3)[Fuc(a1-4)]GlcNAc(b1-2)Man(a1-6)]Man(b1-4)GlcNAc(b1-4)GlcNAc
In short: as §1

[14] = target: Gal(a1-3)Gal(b1-4)[Fuc(a1-3)]GlcNAc
In short: as §1

[15] = target: Gal(a1-4)Gal(b1-4)GlcNAc(b1-2)Man(a1-3)[Gal(a1-4)Gal(b1-4)GlcNAc(b1-2)Man(a1-6)]Man(b1-4)GlcNAc(b1-4)GlcNAc
In short: as §1

[16] = target: Gal(b1-3)GlcNAc(a1-3)Gal(b1-4)GlcNAc
In short: as §1

[17] = target: Gal(b1-3)GlcNAc(b1-2)[Gal(b1-3)GlcNAc(b1-6)]Man(a1-6)[Gal(b1-3)GlcNAc(b1-2)Man(a1-3)]Man(b1-4)GlcNAc(b1-4)GlcNAc
In short: as §1

[18] = target: Gal(b1-3)GlcNAc(b1-3)Gal(b1-4)GlcNAc
In short: as §1

[19] = target: Gal(b1-3)GlcNAc(b1-3)Gal(b1-4)[Fuc(a1-3)]GlcNAc
In short: as §1

[20] = target: Gal(b1-3)GlcNAc(b1-3)Gal(b1-4)[Fuc(a1-3)]GlcNAc(b1-6)[Gal(b1-3)GlcNAc(b1-3)]Gal(b1-4)Glc
In short: as §1

[21] = target: Gal(b1-3)GlcNAc(b1-6)[Gal(b1-3)]GalNAc
In short: as §1

[22] = target: Gal(b1-4)GlcNAc(b1-3)Gal(b1-4)Glc
In short: as §1

[23] = target: Gal(b1-4)GlcNAc(b1-3)Gal(b1-4)GlcNAc(b1-3)Gal(b1-4)GlcNAc(b1-3)Gal(b1-4)GlcNAc(b1-2)Man(a1-3)[Gal(b1-4)GlcNAc(b1-3)Gal(b1-4)GlcNAc(b1-3)Gal(b1-4)GlcNAc(b1-3)Gal(b1-4)GlcNAc(b1-2)Man(a1-6)]Man(b1-4)GlcNAc(b1-4)[Fuc(a1-6)]GlcNAc
In short: as §1

[24] = target: Gal6S(b1-3)GlcNAc
In short: as §1

[25] = target: GalNAc(a1-3)GalNAc
In short: as §1

[26] = target: Glc(a1-2)Glc(a1-3)Glc(a1-3)Man(a1-2)Man(a1-2)Man(a1-3)[Man(a1-2)Man(a1-3)[Man(a1-2)Man(a1-6)]Man(a1-6)]Man(b1-4)GlcNAc
In short: as §1

[27] = target: GlcA(b1-3)GlcNAc(b1-4)GlcA(b1-3)GlcNAc(b1-4)GlcA(b1-3)GlcNAc(b1-4)GlcA(b1-3)GlcNAc(b1-4)GlcA(b1-3)GlcNAc(b1-4)GlcA(b1-3)GlcNAc(b1-4)GlcA(b1-3)GlcNAc(b1-4)GlcA(b1-3)GlcNAc
In short: as §1

[28] = target: GlcNAc(a1-3)Gal(b1-4)GlcNAc
In short: as §1

[29] = target: GlcNAc(b1-2)Man(a1-3)[GlcNAc(b1-2)Man(a1-6)]Man(b1-4)GlcNAc(b1-4)GlcNAc
In short: as §1

[30] = target: GlcNAc(b1-2)Man(a1-3)[Man(a1-3)[Man(a1-6)]Man(a1-6)][GlcNAc(b1-4)]Man(b1-4)GlcNAc(b1-4)GlcNAc
In short: as §1

B1: Banana lectin (Musa acuminata) (protein)
chain: MNGAIKVGAWGGNGGSAFDMGPAYRIISVKIFSGDVVDGVDVTFTYYGKTETRHYGGSGGTPHEIVLQEGEYLVGMAGEVANYHGAVVLGKLGFSTNKKAYGPFGNTGGTPFSLPIAAGKISGFFGRGGKFLDAIGVYLEPLEHHHHHH
B1 was tested. Which “glycan array binding signal (z-score)” value [1] did it give?
Its value is 0.041.

What about the “glycan array binding signal (z-score)” value [2] of the same binder?
The value was 0.084.

And the “glycan array binding signal (z-score)” value [3]?
The value was -0.22.

And the “glycan array binding signal (z-score)” value [4]?
The value was -0.374.

What about the “glycan array binding signal (z-score)” value [5] of the same binder?
Its value is 0.595.

And the “glycan array binding signal (z-score)” value [6]?
Its value is -0.215.

What about the “glycan array binding signal (z-score)” value [7] of the same binder?
The value was -0.173.

And the “glycan array binding signal (z-score)” value [8]?
The value was -0.211.

And the “glycan array binding signal (z-score)” value [9]?
The value was -0.268.

And the “glycan array binding signal (z-score)” value [10]?
The value was -0.212.

What about the “glycan array binding signal (z-score)” value [11] of the same binder?
The value was -0.132.

And the “glycan array binding signal (z-score)” value [12]?
The value was -0.189.

And the “glycan array binding signal (z-score)” value [13]?
Its value is 0.245.

And the “glycan array binding signal (z-score)” value [14]?
The value was -0.222.

And the “glycan array binding signal (z-score)” value [15]?
Its value is -0.174.

And the “glycan array binding signal (z-score)” value [16]?
The value was 3.29.

What about the “glycan array binding signal (z-score)” value [17] of the same binder?
Its value is 0.504.

What about the “glycan array binding signal (z-score)” value [18] of the same binder?
The value was -0.264.

And the “glycan array binding signal (z-score)” value [19]?
Its value is -0.216.

And the “glycan array binding signal (z-score)” value [20]?
Its value is -0.216.

What about the “glycan array binding signal (z-score)” value [21] of the same binder?
Its value is 0.054.

What about the “glycan array binding signal (z-score)” value [22] of the same binder?
Its value is -0.22.

And the “glycan array binding signal (z-score)” value [23]?
Its value is -0.154.

And the “glycan array binding signal (z-score)” value [24]?
The value was -0.197.

And the “glycan array binding signal (z-score)” value [25]?
Its value is -0.213.

What about the “glycan array binding signal (z-score)” value [26] of the same binder?
The value was 1.56.

And the “glycan array binding signal (z-score)” value [27]?
Its value is -0.99.

What about the “glycan array binding signal (z-score)” value [28] of the same binder?
The value was 0.842.

And the “glycan array binding signal (z-score)” value [29]?
Its value is 0.105.

What about the “glycan array binding signal (z-score)” value [30] of the same binder?
The value was -0.039.
